Screens from PubChem.
Shown is part of a subset that was picked to be rich in hits.
Dicer inh: inhibitors of human Dicer processing of pre-microRNA; hit rate 6% among 47,000; AID 1347074; cat-ELCCA pre-miR-21 Dicer processing, chemiluminescence; active compounds read high; Q9UPY3; z-score at 25 µM; in the data active = z-score above about 3, passing the limit was not always enough;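 also: plate controls were vehicle for no effect and no enzyme for full effect; higher signal means more uncleaved substrate so more Dicer inhibition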
* = called active by the depositor.

SMILES	Dicer inh
Cc1cc(NC(=O)c2ccc(Cl)cc2Cl)n(C(C)(C)C)n1	1.2
O=C(NC(=O)N1CCc2c([nH]c3ccccc23)C1C(F)(F)F)c1ccccc1 (configuration not stated)	7.5*
Cn1cc([N+](=O)[O-])c(C(=O)Nc2ccc(Cl)cc2)n1	1.7
CCOC(=O)C1=C(N)n2c(s/c(=C\c3ccc(OC)cc3)c2=O)=CC1c1ccc(OC)cc1 (configuration not stated)	1.2
CC1(C)CC(=O)C2=C(C1)Nc1cc3c(cc1C2c1ccc(Br)cc1)OCO3 (configuration not stated)	4.7*
CCOC(=O)NNC(=S)Nc1ccccc1	1.6
CCCCCOc1ccc(N2C(=O)C3C4C=CC(CC4)C3C2=O)cc1 (configuration not stated)	-0.29
CN1C(=O)C(O)(CC(=O)c2ccccc2)c2ccccc21 (configuration not stated)	2
O=C(O)CSc1cccc(C(F)(F)F)c1	-0.68
CN(C)c1ccc(C2NC(=O)c3ccccc3N2)c(Cl)c1 (configuration not stated)	-0.32
COc1ccc(C2=NN3C(C2)c2cc(Br)ccc2OC3c2cccnc2)cc1 (configuration not stated)	4.2*
COc1cc2c(cc1OC)C1=C(C#N)CN(c3ccc(C)c(C)c3)CN1CC2	4.5*
O=C(O)c1nn(-c2ccc(Cl)cc2)c(=O)c2ccccc12	-0.06
S=c1sc2ccccc2n1CSc1nc2ccccc2[nH]1	0.32
Nc1ncnc2c1nc(N=Nc1c(O)[nH]c3ccccc13)n2[C@H]1O[C@@H](CO)[C@H](O)[C@@H]1O	0.51
Cc1ccc(C)c(CNC(=O)c2nc3c(nnn3CC3CCCO3)c(=O)[nH]2)c1 (configuration not stated)	2.1
C=CCn1nc2sc3ccccc3n2c(=O)c1=O	1.1
CS/C(=C/C(=O)c1ccco1)Nc1ccccc1Cl	-1.5
O=c1nc(SCc2c(Cl)cccc2Cl)nc(-c2ccc(Cl)cc2)[nH]1	5.9*
CCCCSc1nnc2c(n1)OC(CC)=Nc1ccccc1-2	-0.65
C=CCN1C(=O)NC2C1N(S(C)(=O)=O)CCN2S(C)(=O)=O (configuration not stated)	5.8*
O=C1/C(=C\c2cc([N+](=O)[O-])ccc2SC2CCCCC2)SC(=S)N1c1ccccc1Cl	0.52
CNc1ncnc(NNC(=O)Nc2cccc(Cl)c2)c1[N+](=O)[O-]	1.6
O=C(O)CCCNc1nc(Cl)nc(N2CCOCC2)n1	4.7*
COc1ccc(-c2cc(C(F)(F)F)n3nc(N)nc3n2)cc1	1.9
SMILES	Dicer inh
Fc1ccc(CN2C3=NCCCN3c3ccccc32)cc1	0.52
CC(C)c1nnc2n1N=C(c1ccc(Br)cc1)CS2	-1.1
CCOc1ccc(C2Nn3c(C)nnc3SC2C(=O)NCC2CCCO2)cc1 (configuration not stated)	3.4*
Cc1ccsc1/C=C/c1cc(C(F)(F)F)[nH]c(=O)n1	1.1
COCCOC(=O)C1=C(C)NC2=C(C(=O)CC(C)(C)C2)C1c1coc2ccccc2c1=O (configuration not stated)	-0.44
N#Cc1ccc(-c2ccccc2)nc1SCC(=O)OCc1ccccc1	0.53
FC(F)(F)c1ccc(-c2nc(=S)[nH][nH]2)cc1	-0.04
Nc1ccc(CCc2nc3ccccc3[nH]2)cc1	6.5*
O=C(O)CCCC(=O)Nc1ccc(F)c(F)c1F	0.2
Cc1nc(C)c(-c2ccn(S(=O)(=O)c3ccc(Cl)cc3)n2)o1	0.48
C/C(=N/NC(=O)c1ccccc1)C(=O)O	3.3*
CCCN(CCC)C(=O)c1cc([NH2+][O-])cc2c1-c1ccc([N+](=O)[O-])cc1C2=O	0.15
CCOC(=O)C(=CNCCNc1ncccc1C(F)(F)F)C(=O)OCC	-0.27
COc1ccc(C(=O)N2CCSC2=S)cc1OC	3.5*
Fc1ccccc1-c1nn2c(COc3ccccc3)nnc2s1	0.18
CCC(=O)N1c2cc(C)c(C)cc2C(=C2SC(C(=O)OC)=C(C(=O)OC)S2)C(=S)C1(C)C	2.7
CCCCCCn1c(NCc2cccs2)nc2ccccc21	2.3
CCCOC(=O)CSc1nnc(-c2ccc(N(C)C)cc2)o1	-1.4
N#Cc1ncoc1-c1ccc(Cl)cc1	2.4
CC(=O)NNc1ncnc2cc(-c3ccc(C(C)(C)C)cc3)sc12	-0.05
COc1ccc(OC)c(C(=O)c2ccc(N)cc2)c1	1.9
CCc1ccc(NS(C)(=O)=O)cc1	1.2
N#CCOc1ccc2c(=O)cc(-c3ccccc3)oc2c1	0.67
O=C(NC(=S)N1CCCCC1)c1ccccc1	1.4
COc1ccc(-c2noc(COc3ccc(C)cc3C)n2)cc1	0.79
SMILES	Dicer inh
O=C(Nc1ccc(S(=O)(=O)Nc2ncccn2)cc1)c1cc2ccccc2o1	0.46
N#Cc1sc2c(c1OC(=O)c1cccs1)c(=O)n(-c1ccccc1)c(=S)n2-c1ccccc1	-1.3
Cc1cccnc1Nc1nc(-c2ccccn2)cs1	-3.3
CC1=C(C(=O)OCCOc2ccccc2)C(c2cccs2)C2=C(CC(c3cccs3)CC2=O)N1 (configuration not stated)	0.49
O=c1c(-c2cccc3ccccc23)c(C(F)(F)F)oc2cc(O)ccc12	-0.11
O=C(Nc1cc(C(F)(F)F)ccc1Cl)C(Cl)Cl	5*
COc1ccc(NC(=O)OC(C)(C)C)cc1	-0.18
CC(C)(C)c1ccc(-c2nc3cc(NC(=O)c4ccc([N+](=O)[O-])o4)ccc3o2)cc1	1
Cc1ccccc1CN1C(=O)C(O)(CC(=O)c2ccco2)c2cc(Cl)ccc21 (configuration not stated)	2.3
N#Cc1ccc(CSC(N)=Nc2ccccc2)cc1	-0.99
COc1cccc(C(Nc2ccccn2)c2ccc3ccc(C)nc3c2O)c1OC (configuration not stated)	0.22
O=C(O)c1cccnc1SC1CC(=O)N(c2ccccc2Cl)C1=O (configuration not stated)	0.9
